Out of some 69,000 compounds screened, about 8,600 (12%) showed an effect of 50% or more. The sample holds strong results, similar compounds and a random draw of the others, so the mix is not that of the screen.
Each compound was assayed on Plasmodium berghei (assay: Screen against P. berghei liver stage (PbLuc), transformed with Luciferase, at 10uM). Details: tested at 10 uM.
Assay type: functional, HepG2

| SMILES | INHIBITION [%] |
| --- | --- |
| CC(C)N(C)CC(=O)N(C)C(c1cccc(F)c1)c1ccccn1 (centres undefined) | -55.4 |
| O=C(c1ccc(CN2CCCC2)cc1)N1CCCC(n2cccn2)C1 (centres undefined) | 11.7 |
| Cc1nc(N2CCN(C)CC2)ncc1C(=O)N1CCCCCC1 | 51.7 |
| CCn1nc(C)c2nnn(CC(=O)Nc3cccc(C)c3)c(=O)c21 | 42.4 |
| CSCc1nc(CNC(=O)c2cnn(C(C)C)c2)cs1 | 55 |
| CNc1nccnc1C1CN(C(=O)c2cc[nH]n2)CCO1 (centres undefined) | -22.5 |
| Cc1cc(C(=O)NC(C)Cc2cccc(Cl)c2)n(C)n1 (centres undefined) | 18.6 |
| Cc1noc(C)c1Cc1nc(C2CC2)no1 | 14.6 |
| O=C(CCC1CCN(C2CCSCC2)CC1)NCC1CCCO1 (centres undefined) | 42.1 |
| Cc1cc(C2CCCN2Cc2ccn(C)c(=O)c2)on1 (centres undefined) | 20.1 |
| N#Cc1ccc(N2CCC3(CC2)CC(OCc2cccnc2)CO3)cc1 (centres undefined) | 58.5 |
| CC(C)(C)C(=O)NCC(=O)NCC1CCCS1 (centres undefined) | 91.1 |
| CC(C)n1ncc2c1NC(=O)CC21C(=O)Nc2cc(Cl)cc(Cl)c21 (centres undefined) | 89.6 |
| COc1ccc(CC(=O)N2CCC[C@@H](N)[C@@H]2c2ccccc2F)cc1 | 44.8 |
| O=S(=O)(C1CC1)N1CCc2onc(COc3ccccn3)c2C1 | 61.5 |
| N#Cc1c(N2CCCCC2)nsc1-c1cccnc1 | -0.621 |
| Cc1cc(N2CCC3(CC2)C(C(=O)O)CC(=O)N3C)nc2ccccc12 (centres undefined) | 9.56 |
| CS(=O)(=O)N1CCC2(CC1)COC(COc1ccccn1)C2 (centres undefined) | -27.9 |
| CC(=O)N1CCc2[nH]cnc2C1C1=CCCN(CCn2cccc2)C1 (centres undefined) | 12.8 |
| CCn1nc(C)c2ncnc(N(C)Cc3ccco3)c21 | 52.4 |
| COc1cccc(Cl)c1C(C(=O)O)N(C)Cc1c(C)n[nH]c1C (centres undefined) | 57.6 |
| CN(Cc1nc(C(F)(F)F)cs1)C(=O)CCc1cccnc1 | -7.53 |

| SMILES | INHIBITION [%] |
| --- | --- |
| CCC(=O)N1CCCC1c1csc(Nc2cnccn2)n1 (centres undefined) | -4.82 |
| CC(=O)N1CC[C@H]2OCC[C@@H](C(=O)Nc3cccnc3C)[C@H]2C1 | -14.2 |
| CCN(C(=O)c1ccc2nnc(C3CCN(C(C)=O)C3)n2c1)C(C)C (centres undefined) | 50.3 |
| c1cc(CN2Cc3nnn(CC4CC4)c3C(COCC3CC3)C2)co1 (centres undefined) | 29.6 |
| CC(C)(C)OC(=O)Cn1nc(C2CC2)cc(C(F)(F)F)c1=O | 32 |
| Cc1ccc(NC2CCN(C(=O)c3ccc(F)cc3Cl)CC2)nn1 | 56.4 |
| Cc1cnc(N2CCC3(CCCCN3C)C2)nc1 (centres undefined) | -38.1 |
| O=C(c1cccnc1)N1CCCC2(COCCN(c3ccccc3)C2)C1 (centres undefined) | 29.7 |
| O=c1[nH]nc2c(S(=O)(=O)N3CCCCCC3)cccn12 | -15.2 |
| CSc1ccc(CN(CCO)C(=O)CCOc2ccccc2)cc1 | 15.7 |
| Cc1nccn1CC1CCCN1CCCc1nc(-c2cccs2)no1 (centres undefined) | 68.4 |
| CCN(CC)S(=O)(=O)N1CCCN(CC2CCCO2)CC1 (centres undefined) | 41.7 |
| CCC(NCCn1cc(C)cn1)C(=O)Nc1cc(C)on1 (centres undefined) | 35.4 |
| O=C(C1CCC2(CCN(CC3CC3)CC2)O1)N1CCCC1 (centres undefined) | 1.34 |
| CC(C)Cn1cc2nc(N3CCCC(C)C3)[nH]cc-2c1=O (centres undefined) | -40.4 |
| Cc1nn(C)c(Cl)c1C1CCCN1C(=O)c1ccc(O)nc1 (centres undefined) | 48.1 |
| Cc1ccn(CCC(=O)NC(C)Cc2ccco2)n1 (centres undefined) | 24.5 |
| CC(c1nc(C2CC2)no1)N1CCN(CCN2CCCC2=O)CC1 (centres undefined) | -65.2 |
| COc1ncccc1C(=O)N1CC[C@H]2C[C@@H](C)O[C@@H]2C1 | -40.3 |
| Cc1cccc(C2CCCN(S(=O)(=O)c3cccnc3)C2)n1 (centres undefined) | 19.36 |
| CCc1nc(C2CCCN2C(=O)c2ccc3c(c2)nnn3CC)no1 (centres undefined) | 2.61 |
| CCc1cc(N[C@@H]2CC[C@@H](N)C2)n2nc(C)c(C)c2n1 | -42.8 |

| SMILES | INHIBITION [%] |
| --- | --- |
| O=c1c2ccc(C(F)(F)F)cc2ncn1CCCN1CCCCC1CO (centres undefined) | 56.6 |
| Cc1ccc(CN2CCc3ncnc(C4CCOC4)c3CC2)s1 (centres undefined) | -31.6 |
| Cc1cc(C)n(-c2ccc(CNCc3ccc(C)o3)cn2)n1 | 34.75 |
| CS(=O)(=O)Nc1ccn(Cc2cccc(F)c2)n1 | 49.1 |
| CS(=O)(=O)N1CCOCC2(CCN(c3ccccn3)C2)C1 (centres undefined) | 5.96 |
| O=S(=O)(C/C=C/c1ccccc1)Cc1nc(C2CC2)no1 | 45 |
| CCN(CC)S(=O)(=O)NCC(O)c1c(Cl)cccc1Cl (centres undefined) | -20 |
| O=C(c1ccc2c(c1)CCCC2)N1CCn2ncnc2C1 | -0.275 |
| COCC1CN(C(=O)c2ccnnc2)Cc2ncnn2C1 (centres undefined) | -41.6 |
| O=C(c1cccc(Cl)c1)N1CCCC2(CCCNC2)C1 (centres undefined) | 0.164 |
| CC(C)N(C)Cc1cn2c(n1)CN(C(=O)c1ccc[nH]1)CC2 | 63.7 |
| CCOC1COC2(CCN(Cc3cccc(F)c3)CC2)C1 (centres undefined) | 31.6 |
| O=C(c1cc2c(s1)CCN2C(=O)C1CC1)N1CCCC1 | 23.3 |
| CC(C)NC(=O)CN1CCC(c2cccc(F)c2)C1 (centres undefined) | 45.65 |
| CC/N=c1\nc(NCC)nc2n1C(O)(Nc1cc(Cl)ccc1Cl)CS2 (centres undefined) | 56 |
| O=C(O)c1ccc(CN2CCC(c3ccnc4ccnn34)CC2)cc1 | 13.5 |
| NC(=O)CSCC(=O)NC1(c2cccc(Cl)c2)CC1 | 38.6 |
| N#Cc1cccc(CN2CCC3(CC(C(=O)NCC4CC4)=NO3)C2)c1 (centres undefined) | 52 |
| Cc1ccc(CN2CCOC3(CCCN(c4cccc(F)c4)C3)C2)o1 (centres undefined) | 81.2 |
| Cc1ccccc1CN1CC[C@H]2C[C@H](C(=O)N(C)C)O[C@H]2C1 | 19.5 |
| Cc1cc(NCCNS(=O)(=O)c2cccc(Cl)c2)nc(C)n1 | 24.7 |
| O=C(O)c1nnn(-c2cccc(C(F)(F)F)c2)c1C1CC1 | 12.9 |

| SMILES | INHIBITION [%] |
| --- | --- |
| CCN1CCN(Cc2nc(C)no2)CC1 | 0.818 |
| Cn1ncc2c1NC(=O)CC2c1cc2c(cc1Cl)OCO2 (centres undefined) | 61.2 |
| CN(C(=O)CCc1ccsc1)S(C)(=O)=O | 37.4 |
| CN(Cc1ccccc1)C(=O)CSc1ccc2c(c1)OCCO2 | 73.1 |
| COc1ccc(C)cc1CC(=O)NS(=O)(=O)c1ccc(C(N)=O)cc1 | -2.19 |
| CCC(C)CN1CCC(n2cc(C3CCCCC3)nn2)CC1 (centres undefined) | 77.6 |
| COCCn1ccc(=O)c(OCC(=O)Nc2ccc(OC)cc2)c1C | -35.1 |
| Cc1ccc(C(=O)N2CCC3(CC2)c2ccccc2[C@@H](N)[C@@H]3O)cc1F | 35.1 |
| COCCNC(=O)CN(C)CCn1nc2ccccn2c1=O | 23.8 |
| CCn1cc(-n2cc3nc(N)[nH]cc-3c2=O)cn1 | -8.69 |
| O=C1NCCN(C(=O)c2cn3ccsc3n2)C1Cc1ccccc1 (centres undefined) | 54.5 |
| Cc1nc(CN2CC3(CCN(c4cnccn4)C3)CC2=O)cs1 (centres undefined) | 35.8 |
| O=C(c1cc(F)ccc1O)N1CCN(C(=O)C2CCC2)CC1 | 6.11 |
| CCCN(Cc1ccc(OC)nc1)Cc1ccccc1OC | 37.8 |
| O=C(NCC1CC1)C1CCC2(CCN(C(=O)c3ccncc3)CC2)O1 (centres undefined) | -6.05 |
| O=C(c1cccs1)N1CC[C@@H]2CN(C3CCOCC3)CCO[C@@H]2C1 | 45.7 |
| Cc1ccccc1C(=O)NC1CCN(Cc2ncc(C(C)(C)C)o2)CC1 | 66.1 |
| O=C(CCc1ccc2c(c1)OCO2)N1CCCCC1Cn1cccn1 (centres undefined) | -0.219 |
| Cn1ncc2c(=O)[nH]c(CN3CCCC3c3ccsc3)nc21 (centres undefined) | -19.6 |
| CC(NC(=O)Nc1nccs1)c1ccc(S(C)(=O)=O)cc1 (centres undefined) | 16.8 |
| NCc1cc(-c2ccccc2)n2nccc2n1 | 41.2 |
| Fc1ccc(CN2CCO[C@H]3[C@H](OCC4CC4)CC[C@@H]32)cc1 | -30.8 |

| SMILES | INHIBITION [%] |
| --- | --- |
| Cn1ccc(C(=O)NCc2ccc(CN3CCCC3)cc2)cc1=O | -2.19 |
| Cc1nn(C)c2ncnc(N3CCCC(OCc4cccnc4)C3)c12 (centres undefined) | 25.1 |
| Cc1csc(N2CCC(NCC3(O)CCc4ccccc43)CC2)n1 (centres undefined) | 42.6 |
| Cc1cc(C)c2c(c1)NC(=O)C2CC(=O)O (centres undefined) | 27.6 |
| CN(Cc1cccnc1)c1nc(-c2ccccn2)nc2c1CCNCC2 | -10.8 |
| CC(C)N1CCc2c(c(COc3cccnc3)nn2CC2CC2)C1 | 12.7 |
| Cn1nc(-c2ccccc2)c(Cl)c1C(=O)O | 46.1 |
| COc1ccc(C(=O)NS(=O)(=O)c2cccc(C#N)c2)cc1 | 15.5 |
| OC1CN(Cc2cccc(N3CCOCC3)c2)Cc2ccccc21 (centres undefined) | 28.7 |
| CC(C)n1nc(CN(C)C)c2c1CN(C(=O)CC1CC1)CC2 | 61.5 |
| CCC[C@H]1CN(S(=O)(=O)c2ccccc2)C[C@@H]1N | -2.34 |
| CCCn1cc(NC(=O)c2ccc(S(=O)(=O)CC)cc2)ccc1=O | 60.3 |
| COC(=O)CNC(=O)CCc1cc(Cl)cs1 | 36.3 |
| COc1ccc(CNCc2nnc3n2CC(C(F)(F)F)CC3)cc1 (centres undefined) | 27.5 |
| Cc1ccccc1CNC(=O)c1ccccc1-n1cc(CN)cn1 | 20.8 |
| COc1ccc(CN2CCn3cc(CNC(=O)C4CCC4)nc3C2)cc1 | 19.5 |
| O=C(c1cscn1)N1C[C@H](OCc2cccnc2)[C@H]2COC[C@H]21 | 3.58 |
| CNS(=O)(=O)c1cc(C)c2[nH]c(=O)cc(C)c2c1 | 56 |
| CC(=O)N1Cc2ccccc2C[C@H]1C(=O)Nc1ccccn1 | 28.7 |
| CCN(CC)C(=O)CN1CCC(c2nc(C)c3c(n2)N(C)CCC3)CC1 | 8.12 |
| N#Cc1ccc(S(=O)(=O)NC(=O)C2CC(c3ccccc3)=NO2)cc1 (centres undefined) | 6.09 |
